In PubChem BioAssay (Tox21):
Inconclusive results are not listed. Calls of active or inactive are those of the source. Unless noted, calls come from the whole dose curve; as a rule, active = well fitted curve in the direction sought with a large enough effect in the repeat runs; inconclusive = weak or mixed curves; inactive = no such curve, though single readings can be large; an effect the other way counts as inactive or inconclusive.

What was measured:
[1] = qHTS assay to identify small molecule agonists of the androgen receptor (AR) signaling pathway in the presence of an antagonist - cell viability counter screen (AID 1259379); note: nearly all actives have a fitted effect of over 25% in size; note: potency is the fitted concentration of half-maximal effect;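 for activity change, negative = cytotoxicity: MDA-kb2 human breast cancer cells carrying an MMTV luciferase reporter; series mostly up to about 92 µM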
In short: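 Cytotoxicity is assessed by CellTiter-Fluor in MDA-kb2 cells carrying an MMTV-driven luciferase reporter. Cells receive 3.0uM nilutamide plus compounds at 15 concentrations and incubate 16 hr at 37C without CO2 before fluorescence reading.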

[2] = qHTS assay to identify small molecule agonists of the estrogen receptor beta (ER-beta) signaling pathway - cell viability counter screen (AID 1259380); note: nearly all actives have a fitted effect of over 30% in size; note: potency is the fitted concentration of half-maximal effect
In short: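 Cytotoxicity is measured in parallel with the reporter screen: after 16 hr compound exposure at 37C and a 2 hr LiveBLAzer step, CellTiter-Glo is added to the same ER-beta-UAS-bla HEK293T wells and luminescence read after 30 min.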

[3] = qHTS assay to identify small molecule antagonists of the estrogen receptor beta (ER-beta) signaling pathway - cell viability counter screen (AID 1259382); note: nearly all actives have a fitted effect of over 55% in size; note: potency is the fitted concentration of half-maximal effect;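 for activity change, negative = cytotoxicity: HEK293T cells carrying ER-beta-UAS-bla reporter stimulated with estradiol; series mostly up to about 92 µM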
In short: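 Cytotoxicity counter screen multiplexed with the beta-lactamase antagonist assay: GripTite HEK293T ER-beta-bla cells were treated 16 hr with test chemicals in the presence of 1nM 17-beta-estradiol, and viability was measured by CellTiter-Glo.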

[4] = target: Estrogen receptor (Homo sapiens) (UniProt P03372); experiment: qHTS assay to identify small molecule agonists of the estrogen receptor alpha (ER-alpha) signaling pathway in the presence of an antagonist (AID 1259383; calls by dose curve; note: nearly all actives have a fitted effect of over 15% in size; note: potency is the fitted concentration of half-maximal effect; for activation: top concentration of the series differs between compounds)
In short: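 Agonist-mode confirmation in the presence of the ER antagonist ICI-182,780 at 10.0nM final. Breast-derived VM7Luc4E2 reporter cells were exposed to compounds for 22hr, and ERE-driven luciferase was quantified by luminescence.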

[5] = qHTS assay to identify small molecule agonists or antagonists of the thyroid stimulating hormone receptor (TSHR) signaling pathway - wild type cell line counter screen (AID 1259384; calls by dose curve)
In short: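 Counter screen in untransfected Hek293: compounds (15-point titration, triplicate) plus phosphodiesterase inhibitor Ro20-1724 added after 18 h plating; 30 min RT. Intracellular cAMP via competitive d2/cryptate immunoassay, 1 h incubation.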

[6] = target: Thyrotropin receptor (Homo sapiens) (UniProt P16473); experiment: qHTS assay to identify small molecule antagonists of the thyroid stimulating hormone receptor (TSHR) signaling pathway (AID 1259385; calls by dose curve; note: nearly all actives have a fitted effect of over 20% in size; note: potency is the fitted concentration of half-maximal effect)
In short: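 Antagonist mode: compound-treated TSHR-expressing HEK293 cells were stimulated with 1.5 ng/mL TSH (final) in presence of Ro20-1724 for 30 min at RT. HTRF cAMP detection after 1 h; each compound tested at 15 concentrations, triplicate.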

[7] = qHTS assay to identify small molecule agonists of the estrogen receptor alpha (ER-alpha) signaling pathway in the presence of an antagonist - cell viability counter screen (AID 1259386);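 note: cells exposed to compounds for 22 h at 37 °C before the viability read; nearly all actives have a fitted effect of over 30% in size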; note: potency is the fitted concentration of half-maximal effect; for activity change, negative = cytotoxicity: series mostly up to about 92 µM
In short: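 Cytotoxicity was measured in parallel with the ERE-luciferase agonist screen, in the same wells. The cells were VM7Luc4E2, which endogenously express ER-alpha, and treatment was with compounds plus 10.0nM ICI-182,780 for 22hr.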

[8] = target: Estrogen receptor beta (Homo sapiens) (UniProt Q92731); experiment: qHTS assay to identify small molecule antagonists of the estrogen receptor beta (ER-beta) signaling pathway (AID 1259378; active = well fitted inhibition curve with a large enough effect in the signal ratio in the repeat runs, not every such curve was filed as active; the % refers to the signal ratio; note: potency is the fitted concentration of half-maximal effect)
In short: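 Antagonist mode: compounds added to beta-lactamase reporter HEK293T ER-beta-UAS cells stimulated with E2 (1nM final), 16 hr at 37C. LiveBLAzer B/G FRET substrate, 2 hours room temperature, fluorescence read-out.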

[9] = target: Androgen receptor (Homo sapiens) (UniProt P10275); experiment: qHTS assay to identify small molecule agonists of the androgen receptor (AR) signaling pathway in the presence of an antagonist (AID 1259381; calls by dose curve; note: nearly all actives have a fitted effect of over 15% in size; note: potency is the fitted concentration of half-maximal effect)
In short: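 Agonist-mode confirmation screen: human MDA-kb2 cells stably expressing luciferase under an MMTV promoter bearing AR and GR response elements, co-treated with 3.0uM nilutamide (final). Luminescence measured after 16hr compound incubation.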
% is set by controls: 0 for no effect and ±100 for the full control effect.

Sequence of Thyrotropin receptor (Homo sapiens) (P16473 whole entry, looked up): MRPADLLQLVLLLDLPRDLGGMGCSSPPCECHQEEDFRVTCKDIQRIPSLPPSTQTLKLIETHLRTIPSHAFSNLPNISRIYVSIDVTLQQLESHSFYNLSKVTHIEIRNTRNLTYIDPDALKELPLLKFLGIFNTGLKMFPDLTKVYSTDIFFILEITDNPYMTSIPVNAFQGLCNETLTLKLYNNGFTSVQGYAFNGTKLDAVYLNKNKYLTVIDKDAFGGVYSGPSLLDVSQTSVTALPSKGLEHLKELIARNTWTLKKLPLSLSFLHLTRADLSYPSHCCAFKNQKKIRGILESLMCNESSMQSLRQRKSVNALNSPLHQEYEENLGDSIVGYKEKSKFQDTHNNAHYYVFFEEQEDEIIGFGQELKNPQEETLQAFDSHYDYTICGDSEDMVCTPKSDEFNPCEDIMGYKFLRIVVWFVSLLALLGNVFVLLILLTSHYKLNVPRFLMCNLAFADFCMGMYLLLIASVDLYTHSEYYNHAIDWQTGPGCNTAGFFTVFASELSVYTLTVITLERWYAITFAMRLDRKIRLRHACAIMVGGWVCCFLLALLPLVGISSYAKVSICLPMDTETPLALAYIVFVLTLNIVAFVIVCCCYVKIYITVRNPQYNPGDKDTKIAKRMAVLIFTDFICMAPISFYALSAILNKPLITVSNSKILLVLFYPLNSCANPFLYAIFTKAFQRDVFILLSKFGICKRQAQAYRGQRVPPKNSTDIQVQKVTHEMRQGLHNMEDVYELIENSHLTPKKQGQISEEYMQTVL
Sequence of Estrogen receptor (Homo sapiens) (P03372 whole entry, looked up): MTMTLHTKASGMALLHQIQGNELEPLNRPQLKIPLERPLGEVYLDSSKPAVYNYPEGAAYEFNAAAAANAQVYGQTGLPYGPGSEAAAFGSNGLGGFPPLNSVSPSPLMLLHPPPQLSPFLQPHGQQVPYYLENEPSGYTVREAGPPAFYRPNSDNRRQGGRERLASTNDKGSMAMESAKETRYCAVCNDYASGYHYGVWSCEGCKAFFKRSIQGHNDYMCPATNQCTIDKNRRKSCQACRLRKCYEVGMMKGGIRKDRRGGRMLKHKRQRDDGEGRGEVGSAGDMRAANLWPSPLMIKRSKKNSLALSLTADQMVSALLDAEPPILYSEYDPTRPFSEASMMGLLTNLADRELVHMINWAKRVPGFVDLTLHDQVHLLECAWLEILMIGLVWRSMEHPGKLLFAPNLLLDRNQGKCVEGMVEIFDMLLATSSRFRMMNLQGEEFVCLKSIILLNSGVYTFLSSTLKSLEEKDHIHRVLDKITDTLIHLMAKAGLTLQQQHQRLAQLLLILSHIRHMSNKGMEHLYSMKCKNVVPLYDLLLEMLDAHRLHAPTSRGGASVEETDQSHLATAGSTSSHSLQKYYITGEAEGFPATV
Sequence of Androgen receptor (Homo sapiens) (P10275 whole entry, looked up): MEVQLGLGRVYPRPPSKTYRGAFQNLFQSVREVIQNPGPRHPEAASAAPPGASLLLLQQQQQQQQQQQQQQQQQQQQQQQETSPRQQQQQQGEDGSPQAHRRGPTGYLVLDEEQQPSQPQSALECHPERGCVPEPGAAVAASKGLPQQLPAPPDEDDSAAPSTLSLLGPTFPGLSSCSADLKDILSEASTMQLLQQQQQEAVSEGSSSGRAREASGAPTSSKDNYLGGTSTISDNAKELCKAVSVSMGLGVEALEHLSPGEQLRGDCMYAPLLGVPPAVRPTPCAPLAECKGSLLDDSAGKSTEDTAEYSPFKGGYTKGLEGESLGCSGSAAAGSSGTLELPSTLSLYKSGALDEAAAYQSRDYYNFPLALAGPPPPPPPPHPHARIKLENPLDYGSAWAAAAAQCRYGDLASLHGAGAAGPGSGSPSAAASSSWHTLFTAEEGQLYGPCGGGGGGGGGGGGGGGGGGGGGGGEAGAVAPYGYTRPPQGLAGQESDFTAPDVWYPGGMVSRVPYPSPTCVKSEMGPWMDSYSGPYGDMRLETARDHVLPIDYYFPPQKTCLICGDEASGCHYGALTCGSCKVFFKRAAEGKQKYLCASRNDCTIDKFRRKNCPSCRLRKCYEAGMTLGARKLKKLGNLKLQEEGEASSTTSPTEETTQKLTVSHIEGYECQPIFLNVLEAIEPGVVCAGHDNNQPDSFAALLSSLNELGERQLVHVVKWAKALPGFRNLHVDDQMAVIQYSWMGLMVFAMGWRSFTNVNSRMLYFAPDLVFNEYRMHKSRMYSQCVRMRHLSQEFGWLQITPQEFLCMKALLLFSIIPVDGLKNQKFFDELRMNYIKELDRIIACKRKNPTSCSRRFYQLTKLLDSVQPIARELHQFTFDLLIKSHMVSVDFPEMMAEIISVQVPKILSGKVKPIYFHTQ
Sequence of Estrogen receptor beta (Homo sapiens) (Q92731 whole entry, looked up): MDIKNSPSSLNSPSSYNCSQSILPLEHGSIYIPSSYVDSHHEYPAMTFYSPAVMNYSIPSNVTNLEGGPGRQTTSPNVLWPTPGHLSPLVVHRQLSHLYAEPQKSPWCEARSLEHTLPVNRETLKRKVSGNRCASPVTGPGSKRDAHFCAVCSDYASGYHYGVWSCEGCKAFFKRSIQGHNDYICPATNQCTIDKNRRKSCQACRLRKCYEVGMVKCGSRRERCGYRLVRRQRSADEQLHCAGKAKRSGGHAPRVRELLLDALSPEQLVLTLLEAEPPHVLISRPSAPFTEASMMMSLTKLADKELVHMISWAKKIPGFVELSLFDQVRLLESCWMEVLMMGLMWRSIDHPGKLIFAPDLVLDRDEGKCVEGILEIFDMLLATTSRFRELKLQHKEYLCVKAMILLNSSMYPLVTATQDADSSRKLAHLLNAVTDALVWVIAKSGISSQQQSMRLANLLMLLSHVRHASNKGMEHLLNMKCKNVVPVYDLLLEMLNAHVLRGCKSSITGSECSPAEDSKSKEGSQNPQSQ

CCN(CC)CCOc1ccc2c(c1)C(=O)c1cc(OCCN(CC)CC)ccc1-2
active: Potency [1] 13.3 µM | Potency [2] 18.8 µM | Potency [3] 18.8 µM

CCOC(=S)SSC(=S)OCC
inactive: Potency [1] | Potency [2] | Potency [3] | Potency [4] | Potency [5] | Potency [6] | Potency [7]

CCCCCOC(=O)c1ccc(O)cc1
active: Potency [8] 24.6 µM | Potency [4] 31 µM
inactive: Potency [3] | Potency [5] | Potency [6]

Nc1nc(N)c2nc(CNc3ccc(C(=O)N[C@@H](CCC(=O)O)C(=O)O)cc3)cnc2n1
inactive: Potency [8] | Potency [1] | Potency [2] | Potency [4] | Potency [5] | Potency [6] | Potency [7]

CCN(CC)CCNC(C(=O)OCCC(C)C)c1ccccc1 (stereo not given)
inactive: Potency [8] | Potency [1] | Potency [3] | Potency [4] | Potency [5] | Potency [6] | Potency [7]

Cc1occc1S
inactive: Potency [8] | Potency [1] | Potency [3] | Potency [4] | Potency [5] | Potency [6] | Potency [7]

O=C(NS(=O)(=O)/C=C/c1cccs1)c1ccc(F)cc1Br
inactive: Potency [1] | Potency [2] | Potency [9] | Potency [3] | Potency [4] | Potency [7]

O=C1Nc2cc(Cl)ccc2Oc2ccccc21
inactive: Potency [1] | Potency [2] | Potency [9] | Potency [3] | Potency [4] | Potency [5] | Potency [7]

CC(C)(C)c1ccc(OCC2CO2)cc1 (stereo not given)
inactive: Potency [8] | Potency [4] | Potency [5] | Potency [6] | Potency [7]

CCCCCCCCN(C)C
inactive: Potency [1] | Potency [2] | Potency [3] | Potency [4] | Potency [5] | Potency [7]

O=S(=O)(O)c1ccc(O)c2ncccc12
inactive: Potency [1] | Potency [2] | Potency [3] | Potency [4] | Potency [5] | Potency [6] | Potency [7]

Cc1cc(C)c(S(=O)(=O)O)cc1N=Nc1cc(S(=O)(=O)O)c2ccccc2c1O
inactive: Potency [8] | Potency [9] | Potency [3] | Potency [5] | Potency [6]
active: Potency [1] 27.3 µM | Potency [7] 27.3 µM

O=C(Cl)c1c(Cl)cccc1Cl
inactive: Potency [1] | Potency [2] | Potency [3] | Potency [4] | Potency [5] | Potency [6] | Potency [7]

NC1CCN(c2nc3c(cc2F)c(=O)c(C(=O)O)cn3-c2ccc(F)cc2F)C1 (stereo not given)
inactive: Potency [1] | Potency [2] | Potency [3] | Potency [4] | Potency [5] | Potency [6] | Potency [7]

C[Si](C)O[Si](C)(C)O[Si](C)(C)O[Si](C)C
inactive: Potency [1] | Potency [2] | Potency [3] | Potency [4] | Potency [5] | Potency [6] | Potency [7]

CCOC(=O)CC(C)C
inactive: Potency [8] | Potency [3] | Potency [4] | Potency [5] | Potency [6] | Potency [7]

Nc1ccc(C(=O)Nc2ccccc2N)cc1
active: Potency [2] 0.841 µM | Potency [9] 5.96 µM
inactive: Potency [1] | Potency [4] | Potency [6] | Potency [7]

Cc1ccc(C(=O)C(C)CN2CCCCC2)cc1 (stereo not given)
inactive: Potency [8] | Potency [1] | Potency [3] | Potency [4] | Potency [5] | Potency [6] | Potency [7]

CN(C)CC/C=C1\c2ccccc2COc2ccccc21
inactive: Potency [1] | Potency [9] | Potency [5] | Potency [7]
active: Potency [2] 26.6 µM

CN(C)CCCOc1nn(Cc2ccccc2)c2ccccc12
inactive: Potency [8] | Potency [1] | Potency [3] | Potency [4] | Potency [5] | Potency [6] | Potency [7]

CC(=O)OCCc1ccccc1
inactive: Potency [1] | Potency [2] | Potency [3] | Potency [4] | Potency [5] | Potency [6] | Potency [7]

CC(C)NCC(O)COc1ccc(CC(N)=O)cc1 (stereo not given)
inactive: Potency [1] | Potency [2] | Potency [3] | Potency [4] | Potency [5]

Cn1c(N)nc2nc[nH]c2c1=O
inactive: Potency [8] | Potency [2] | Potency [3] | Potency [7]

CCCC(=O)OCC
inactive: Potency [8] | Potency [1] | Potency [4] | Potency [5] | Potency [6] | Potency [7]

O=C(C(=O)c1ccc(Br)cc1)c1ccc(Br)cc1
active: Potency [9] 15.2 µM
inactive: activity change, negative = cytotoxicity [1] 0.135% [at 19 µM] | activity change, negative = cytotoxicity [2] 0.571% [at 19 µM] | activation [4] 0.308% [at 19 µM] | cAMP activity change [5] 5.87% [at 18.9 µM, stronger effect = higher value] | activity change, negative = cytotoxicity [7] 0.0353% [at 19 µM]

CCN(CC)C(C)CN1c2ccccc2Sc2ccccc21 (stereo not given)
inactive: Potency [8] | Potency [1] | Potency [3] | Potency [4] | Potency [5] | Potency [6] | Potency [7]

O=C(Nc1ccccc1)OCC(CN1CCCCC1)OC(=O)Nc1ccccc1 (stereo not given)
inactive: Potency [1] | Potency [4] | Potency [7]
active: Potency [8] 26.6 µM | Potency [6] 18.8 µM

CC(C)c1ccccc1C(C)C
inactive: Potency [8] | Potency [2] | Potency [3] | Potency [5] | Potency [6] | Potency [7]

O=C(O)[C@@H]1[C@H]2C[C@H]3c4[nH]c5ccccc5c4CCN3C[C@@H]2CC[C@@H]1O
inactive: Potency [1] | Potency [2] | Potency [9] | Potency [3] | Potency [4] | Potency [5] | Potency [6] | Potency [7]

CNCC[C@@H](Oc1ccccc1C)c1ccccc1
active: Potency [2] 26.6 µM
inactive: Potency [1] | Potency [9] | Potency [4] | Potency [5] | Potency [7]

CCOc1nc2cccc(C(=O)O)c2n1Cc1ccc(-c2ccccc2-c2nn[nH]n2)cc1
inactive: Potency [8] | Potency [1] | Potency [9] | Potency [4] | Potency [5]

CCOc1ccc2[nH]cc(C(=O)NCc3ccccc3)c(=O)c2n1
inactive: Potency [1] | Potency [2] | Potency [3] | Potency [4] | Potency [5] | Potency [7]

COc1ccc(C(C)=O)cc1
inactive: Potency [8] | Potency [1] | Potency [9] | Potency [3] | Potency [4] | Potency [7]

CN1CCC(OC(c2ccccc2)c2ccccc2)CC1
inactive: Potency [1] | Potency [2] | Potency [3] | Potency [4] | Potency [5] | Potency [6] | Potency [7]
